Inhibition data for 60 molecules are collected here from PubChem BioAssay AID463213 (Sanford-Burnham Center for Chemical Genomics, 2010).

Out of some 7,400 compounds screened, about 4,100 (55%) were called active.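 The calls were made as follows: active = inhibition of yeast growth at or above a set limit in either of two repeat tests at 20 µM; inactive = the rest.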 So high a share suggests a set chosen from earlier hits. Only a sample is shown.

This assay in a line: growth inhibitors of tim10-1 mutant yeast, confirmation, single concentration, luminescence, S. cerevisiae (AID 463213).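 Also: tim10-1 mutant grown at permissive 25 °C to find synthetic lethal compounds; 0% = DMSO yeast wells and 100% = medium wells without yeast.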 Particulars: S. cerevisiae tim10-1 ts strain growth, BacTiter-Glo, 24 h; at 20 µM; active compounds read high.
In general, inhibition refers to the relative decrease from the control value, in per cent. As to `Fc1ccccc1/C=C1\CCCC2=C1Nc1ncnn1C2c1ccccc1F` (stereo not given), the inhibition is 30.5% (active). `O=C1NC(Nc2nc3ccccc3s2)(C(F)(F)F)C(=O)N1C1CCCCC1` (stereo not given): the inhibition was 35.5% (active). Regarding `CN(C)N1C(N)=C(C#N)C(c2ccc(Br)cc2)C2=C1CCCC2=O` (stereo not given), the inhibition was 8.4% (inactive). For `CC1=C/C(=N\OS(=O)(=O)c2ccccc2)C=CC1=O`, the inhibition is 60.8% (active). For `O=C(Oc1ccc(-c2nc(-c3ccccn3)no2)cc1)c1ccccc1`, the inhibition was 30.3% (inactive). To `O=C(CSc1cccc2cccnc12)N/N=C/c1cccnc1` belongs 36% (active); to `CC(=O)Cc1nsc(NC(=O)c2csc3c2CCCC3)n1`, 29.6% (inactive). For `CC(=O)Oc1ccc2c(c1)C(=O)c1ccccc1C2=O` the value was 31.1% (active). To `Clc1ccccc1CSc1nnc(-c2ccco2)c(-c2ccco2)n1` belongs 27.3% (inactive); to `Cc1ccc(Oc2cnn(-c3ccccc3)c(=O)c2Br)cc1`, 41.2% (active); to `Cc1ccc(-c2csc(NC(=O)C3=COCCO3)n2)cc1C`, 18.2% (inactive). On to `CCc1ccc2oc(-c3ccc(N)cc3)nc2c1`, for which the inhibition is 41.8% (active).

`Brc1ccc(C2=CC(c3ccco3)n3ncnc3N2)cc1` (stereo not given): the inhibition is 18.9% (inactive). Consider `CCOC(=O)C/C(C)=N\Nc1ccc([N+](=O)[O-])cc1[N+](=O)[O-]`, for which the inhibition was 9.35% (inactive). To `O=C(CC(O)(C(F)(F)F)C(F)(F)F)Nc1ccc(Cl)c(Cl)c1` belongs 88.2% (active); to `CCn1c(COc2c(C)cccc2C)nnc1SCc1nc2ccccc2c(=O)[nH]1`, 20.1% (inactive). To `Cc1nnnn1/C(=C\c1ccccc1)C(=O)OCC(=O)N1CC2(C)CC1CC(C)(C)C2` (stereo not given) belongs 48.4% (active). For the molecule `C/C(=N\NC(=S)NCc1ccccc1)C1CCCCC1`, the inhibition is 26.9% (inactive).

For the molecule `O=[N+]([O-])c1ccc(N/N=C2/CCCCC2c2ccccn2)c([N+](=O)[O-])c1` (stereo not given), the inhibition is 38.6% (active). For `CCc1nc(C)cn1S(=O)(=O)c1cc([N+](=O)[O-])ccc1Cl` the value was 47.8% (active); for `O=[N+]([O-])c1c(NCCO)cc(Sc2nc3ccccc3s2)c2nonc12`, 19% (active).

Regarding `Cc1nc(-c2ccc(Cl)cc2)sc1C(=O)CBr`, the inhibition is 55.2% (active). `Cc1ccc(Oc2nc(-c3ccccn3)nc3ccccc23)cc1`: the inhibition was 35.5% (active). On to `CCn1nc(C)c(NC(=O)/C=C/c2ccc(OC)c(COc3ccc(Br)cc3)c2)c1C`, for which the inhibition was 19.9% (inactive). To `CN1c2ccccc2-c2nc3ccccc3n2C1c1ccco1` (stereo not given) belongs 19.8% (inactive); to `N/C(Cc1ccc([N+](=O)[O-])cc1)=N\OC(=O)COc1ccc2ccccc2c1`, 74.3% (active); to `COc1ccccc1C1C(C#N)=C(N)Oc2c1c(-c1ccccc1)nn2-c1ccccc1` (stereo not given), 21.8% (inactive). For `COc1ccc(C(=O)/C=C/c2ccc(-c3ccccc3)cc2)cc1CSCC(=O)O` the value was 22.9% (inactive); for `O=C(Nc1nnc(SCc2c(Cl)cccc2Cl)s1)C1CCCO1` (stereo not given), 37% (active); for `O=C(NC1CCCCC1)c1ccc(-c2ccc(Cl)cc2)o1`, 39% (active). For `COc1ccccc1N1CCN(C(=O)c2cc(=O)c3cc(C)cc(C)c3o2)CC1` the value was 24.9% (inactive). As for `O=C(Cc1ccc(Cl)c(Cl)c1)Nc1ccc(SC(F)F)cc1`, the inhibition is 35.9% (active). To `O=C(Nc1ccccc1Cl)/C(Cl)=C(\Cl)S(=O)c1ccccc1` (stereo not given) belongs 55% (active); to `Cc1ccccc1Nc1nnc(SCC(=O)c2cc3ccccc3o2)s1`, 33.8% (active); to `O=[N+]([O-])c1ccc2c(c1)Nc1nc3ccccc3nc1N2`, 70.2% (active). To `N/C(=N\OC(=O)CCC1CCCCC1)c1ccccn1` belongs 45.5% (active).

For `O=c1oc(-c2ccco2)nc2sc3c(c12)CCCCC3`, the inhibition was 3.45% (inactive).

`CC1CCc2sc3nc(N4CCN(CCO)CC4)n4ncnc4c3c2C1` (stereo not given): the inhibition was 27.2% (inactive). For `Cc1ccc(-c2cn3cc(C)ccc3n2)cc1`, the inhibition is 43.9% (active). For `CCOc1ccc2nc(N3CCCN(C(=O)Nc4ccccc4C)CC3)c(C#N)cc2c1`, the inhibition was 26.7% (inactive). Consider `O=C(/C=C/c1ccccc1)c1ccccc1O`, for which the inhibition is 56.2% (active).

Consider `O=C1[C@@H](c2ccccc2)[C@@H](c2ccccc2)N1c1cccnc1`, for which the inhibition is 66.5% (active).

Turning to `COc1cc(N=Cc2c(O)[nH]c3ccccc23)cc(OC)c1OC`, the inhibition was 20.7% (inactive). To `CCOC(=O)Cc1csc(NC(=O)CSc2ccc(Br)cc2)n1` belongs 31.3% (active); to `COc1ccc(Oc2cn[nH]c2-c2ccc(OC)cc2O)cc1`, 39.3% (active); to `O=C(c1ccc2nc(N3CCOCC3)sc2c1)N1CCN(c2ccc(Cl)cc2)CC1`, 41.5% (active). For the molecule `COc1cc(/C=C2/C(=O)ON=C2C)ccc1OCc1ccccc1F`, the inhibition is 26.9% (inactive). For `Cc1ccc(C(=O)CCC(=O)N(C)CC(=O)Nc2c(Cl)cccc2Cl)cc1` the value was -3% (inactive); for `Cn1c(CCCOc2ccc(Cl)cc2Cl)n[nH]c1=S`, 17.5% (inactive); for `CCCCCCCCCCCCCCCC(=O)OC/C=C(C)/C=C/C=C(C)/C=C/C1=C(C)CCCC1(C)C`, 17.2% (inactive).

With `Cc1cccc(/C(N)=N/OC(=O)c2ccccc2Cl)c1`, the inhibition was 50.9% (active). To `O=S(=O)(Nc1ccc(O)c2ccccc12)c1ccc(OC(F)(F)F)cc1` belongs 32.2% (active).

Take `S=c1[nH]nc(CSCc2ccc(Cl)cc2Cl)n1-c1ccccc1`: the inhibition is 24.7% (inactive). Take `O=[N+]([O-])c1ccc(C=Nc2ccc(Cl)cc2Cl)s1`: the inhibition was 69.8% (active).

On to `COc1ccc(C(=O)Nc2ccccc2C(=O)N/N=C/c2ccccc2OC)cc1`, for which the inhibition was 56.6% (active). As for `COC(=O)c1c(NC(=O)COc2ccc(Cl)cc2Cl)sc2c1CC(C)(C)NC2(C)C`, the inhibition is 14.3% (inactive). For `COc1ccc(NCc2nnc(SCc3ccccc3)n2-c2ccc(OC)cc2)cc1` the value was 38.9% (active). For `O=C1OC(/C=C/c2ccccc2)=NC/1=C/c1ccco1` the value was 3% (inactive); for `COc1cc([N+](=O)[O-])ccc1NC(=O)COC(=O)CCOc1ccc(C)cc1`, 63.3% (active); for `FC(F)(F)c1cccc(NC(=S)Nc2cccc(Cl)c2)c1`, 21.2% (inactive).
